# Shown are actives, neighbours in structure and some others; about 2.4% of the full set was active somewhere.
# D2 ag-1 – activates the human D2 dopamine receptor; AID 485358; 340,000 tested, 0.53% active; HEK293 T-REx D2 cells, calcium flux agonist mode; P14416; activation, % at 2 µM;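 active = activation over 3 SD above normal in the single-dose calcium agonist read, cut at about 30% in these data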
# Target sequence (P14416 whole entry, looked up): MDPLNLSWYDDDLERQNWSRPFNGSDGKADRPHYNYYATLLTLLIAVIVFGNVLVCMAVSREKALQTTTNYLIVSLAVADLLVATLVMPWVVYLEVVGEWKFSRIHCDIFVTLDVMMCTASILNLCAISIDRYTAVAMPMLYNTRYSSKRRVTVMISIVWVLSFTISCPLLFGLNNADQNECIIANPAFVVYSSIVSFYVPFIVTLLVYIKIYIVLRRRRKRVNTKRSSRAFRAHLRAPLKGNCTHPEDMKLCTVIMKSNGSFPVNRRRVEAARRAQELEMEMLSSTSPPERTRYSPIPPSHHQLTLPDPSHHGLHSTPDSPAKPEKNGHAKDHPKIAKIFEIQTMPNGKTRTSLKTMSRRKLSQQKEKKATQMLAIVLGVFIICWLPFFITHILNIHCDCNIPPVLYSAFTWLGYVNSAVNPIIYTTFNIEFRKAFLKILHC
#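 HEK293 Trex D2 cells, tetracycline-induced, o/n 30 C 5% CO2; no-wash Ca dye, RT 30–90 min; 10-cycle baseline, 23 nl cpd added, kinetic Ca read 180 s; agonist hits = positive Ca response.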
# D2 antagonist – antagonizes the human D2 dopamine receptor; P14416; HEK293 TREx D2 cells, calcium flux, dopamine EC80; inhibition, % at 10 µM; 340,000 tested, 2% active; AID 485344; in the data active = inhibition above about 30%; inactive = below that, where a call was filed
#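 Measurement of antagonist activity uses fluorescent calcium dye in inducible HEK293 T-REx D2 cells: 10 s baseline, compound addition with 180 s read, EC80 dopamine addition with a further 180 s read.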
# D2 PAM-1 – potentiates the human D2 dopamine receptor allosterically; P14416; DiscoveRx D2 beta-arrestin cells, luminescence, 90 min; 100% = 57 uM dopamine signal; potentiation, % (concentration not given with the values); 360,000 tested, 0.23% active; AID 624464; in the data active = potentiation above about 50%; inconclusive = mostly about 30% to 49%
#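 PathHunter beta-arrestin assay in DiscoveRx D2 cells. Compounds were added with an EC20 of dopamine (50 nM final) for 90 min at 37 deg C. Luminescence was read 1 h after detection reagent, with 57 uM dopamine as the EC100 control.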
# D2 ag-2 – agonists of human D2 dopamine receptor (beta-arrestin) | P14416 | 360,000 tested, 0.084% active | DiscoveRx PathHunter D2 beta-arrestin, luminescence, 90 min; 100% = 57 uM dopamine signal | activation, % (no concentration beside the values); in the data active = activation above about 40%; inconclusive = between about 15% and that limit
#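 DiscoveRx PathHunter D2 beta-arrestin cells (2,100/well) attached overnight, then compound-stimulated 90 min at 37 C in HBSS/10 mM HEPES/0.1% Tween-20 buffer; beta-galactosidase complementation read by luminescence after 1 h at ambient temperature. Dopamine 57 uM final (EC100) as control.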
# D2 PAM-2 – D2 dopamine receptor (human) potentiation; P14416; HEK293 T-REx D2, calcium flux, EC20 dopamine potentiation; potentiation, % at 10 µM; 340,000 tested, 0.34% active; AID 485347;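 active = potentiation over 3 SD above the plate norm, cut at about 30% in these data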
#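 Tetracycline-induced HEK293 T-REx cells force-coupled to calcium signalling expressed D2; compounds were pin-added after a 10 s baseline, read kinetically 180 s, then an EC20 dopamine challenge followed with a further 180 s calcium read.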
# Hits are given with their value; 0 = inactive; ? = inconclusive; - = no result shown.
SMILES,D2 ag-1,D2 antagonist,D2 PAM-1,D2 ag-2,D2 PAM-2
O=C(Cc1cnn(-c2ccccc2)c1)c1ccc(O)c(O)c1O,0,0,110,?,0
O=C(O)/C=C/C(=O)NCCc1ccc(Cl)cc1,0,0,0,0,0
COc1ccc(OCc2nnc(SCC(=O)Nc3cccc(Cl)c3)o2)cc1,0,42.7,0,0,0
COc1ccc(CCC(=O)NCCc2csc(-c3cccc(F)c3)n2)cc1,0,-,-,-,0
O=C(N/N=C/c1cccnc1)c1cc(-c2ccccc2Cl)nc2ccccc12,0,0,0,0,0
CCCN(CCO)CCCc1ccccc1,0,0,0,0,0
Cc1c(C(=O)NCCN2C(=O)S/C(=C\c3cccnc3)C2=O)cccc1[N+](=O)[O-],0,0,0,0,0
Fc1ccc(N2CCN(Cc3c[nH]c4ccccc34)CC2)cc1,0,93,-,-,0
C=CCN=C1S/C(=C/c2ccc([N+](=O)[O-])cc2)C(=O)N1CC=C,0,0,0,0,0
COc1ccc(NC(=O)CSC2=Nc3ccccc3C3=NC(CCC(=O)NCCc4ccccc4)C(=O)N23)c(OC)c1 (stereo unspecified),-,-,-,-,0
COc1ccc(Cl)cc1NS(=O)(=O)c1cccc(C(=O)NCC(c2ccco2)N(C)C)c1 (stereo unspecified),0,60,0,0,0
S=c1[nH]nc(Cc2c[nH]c3ccccc23)o1,0,41,0,0,0
Cc1cc(C(=O)COC(=O)Cn2cnc3c2c(=O)n(C)c(=O)n3C)c(C)n1C,0,45,0,0,0
Cc1ccc(NC(=S)NC2CCN(Cc3ccccc3)CC2)c(C)c1,0,46.9,0,0,0
CCc1ccc(/C=N/NC(=O)c2cc(-c3ccccc3OC)nc3ccccc23)s1,0,35,0,0,0
CCN(CC)CCn1c2ccccc2c2nc3ccccc3nc21,0,0,0,0,0
Cc1cc(C)nc(SCC(=O)c2ccc([N+](=O)[O-])cc2)n1,0,0,76.1,0,0
COc1ccc(CCNC(=O)c2ccc3c(c2)N=C(C)c2ccccc2S3)cc1OC,0,-,-,-,0
Cc1ccc(C)c(OCCC(=O)NNC(=O)c2ccncc2)c1,0,43,0,0,0
O=C(CCCCCN1C(=O)c2ccccc2C1=O)Nc1ccc(F)cc1,0,34,0,0,0
COc1ccc(CNC(=O)CN2C(=O)COc3ccc(S(=O)(=O)N4CCCCCC4)cc32)cc1,0,-,-,-,0
CCN1CCN(c2ccc([N+](=O)[O-])c(Sc3nc4ccccc4[nH]3)c2)CC1,0,87,0,0,0
CCc1ccccc1S(=O)(=O)Cc1ccc(C(=O)NCCc2ccc(Cl)cc2)o1,0,-,-,-,0
c1ccc(-c2ncc(CN3CCN(c4ccccn4)CC3)[nH]2)cc1,0,89,0,0,0
c1ccc(COc2cccc(CN3CCCCC3)c2)cc1,-,-,0,0,0
SMILES,D2 ag-1,D2 antagonist,D2 PAM-1,D2 ag-2,D2 PAM-2
COc1ccc(C2CCCN2C(=O)c2cccs2)cc1 (stereo unspecified),0,78,0,0,0
CC1(C)Cc2c(sc(/N=C/N3CCCC3)c2C#N)C(C)(C)N1,0,33,0,0,0
Cc1sc2nc3ccc(N4CCCCC4)nn3c(=O)c2c1C,0,37,0,0,0
CC1=Nc2cccc3cccc(c23)N1,0,0,56,0,0
CN1C(=O)CSc2ccc(NC(=O)NCc3ccccc3)cc21,0,30.2,0,0,0
CCc1cccc(C)c1NC(=O)CSc1nnc(C)o1,0,0,0,0,37
O=C(/C=C/c1ccccc1Cl)Nc1ccccc1,0,0,0,0,0
Cc1ccc(-c2onc3ccc(C4(C)OCCO4)cc23)cc1,-,-,68.8,0,-
CC(=O)Nc1ccc(S(=O)(=O)N(C)c2ccc(OCC(=O)Nc3ccccc3C(C)=O)cc2)cc1,0,0,0,0,0
Cc1nc2ccccc2c2oc(C(=O)N3CC(C)CC(C)C3)cc12 (stereo unspecified),0,0,0,0,31
COc1ccc(S(=O)(=O)Nc2ccc3c(c2)n(C)c(=O)n3C)cc1F,0,0,0,0,0
CCOc1ccc(NC(=O)CSc2nnc(C3CC3)n2C2CC2)cc1,0,42.8,0,0,0
Cc1cc(SCC(=O)N(C)c2c(N)n(Cc3ccccc3)c(=O)[nH]c2=O)nc2ccccc12,0,38,0,0,0
CC(C)NC(=O)C(c1ccc(F)cc1)N(C(=O)CCC(=O)Nc1ccccn1)C1CCCCC1 (stereo unspecified),0,0,0,0,0
O=[N+]([O-])c1ccc(C2Nc3cccc4cccc(c34)N2)cc1,0,0,80,?,0
CC(C)(C)NC(=O)C1CCCN(S(=O)(=O)c2ccc(-n3cnnn3)cc2)C1 (stereo unspecified),0,32.0,0,0,0
CN1OC[C@@H]2CN(Cc3ccccc3)[C@H](c3cccc(-c4ccccc4)c3)C[C@@H]21,-,-,0,0,-
Cc1ccnc(SCCn2c(N3CCCCC3)nc3c2c(=O)[nH]c(=O)n3C)n1,0,0,-,-,31
COCCN(C(=O)CSc1nc2ccc(OC)cc2[nH]1)c1c(N)n(Cc2ccccc2)c(=O)[nH]c1=O,0,0,0,0,0
O=C(CCN1CCN(CC(=O)Nc2ccccc2F)CC1)Nc1ccccc1F,0,0,0,0,0
COC(=O)c1ccccc1NC(=O)CN(c1ccc(Cl)cc1)S(=O)(=O)c1ccc(OC)cc1,0,-,-,-,0
O=C(CCNS(=O)(=O)c1ccccc1)NCCCSc1ccccc1,0,0,0,0,0
O=c1cc(/C=C/c2ccccc2)oc2c1ccc1ccccc12,0,0,0,0,0
CC(C)NC(=O)C1CCCN(S(=O)(=O)c2ccc3c(ccn3C)c2)C1 (stereo unspecified),0,-,-,-,0
C=CCc1cccc(/C=N/NC(=O)C[n+]2ccccc2)c1O,0,53,0,0,0
CCCCOc1ccc(CNC(=O)Cc2ccc(NC(=O)N3CCCCc4ccccc43)cc2)cc1,0,-,-,-,0
CCc1ccccc1NC(=O)c1cnc2scc(C)n2c1=O,-,-,0,0,-
COc1ccc(Cc2nc3ccc(C(=O)N4CCC[C@H]4CO)cc3o2)cc1,0,0,0,0,0

# Compound activity deposited in PubChem BioAssay by National Center for Advancing Translational Sciences (NCATS).
